Assay outcomes as filed in PubChem.
Hits are enriched below; roughly 12% of the tested compounds scored in any of these assays.
PLK1 PBD block: PLK1 (human) polo-box domain binding inhibition | P53350 | Plk1 PBD binding of FITC phosphopeptide, fluorescence polarization | Potency, µM, hits mostly inhibitors | actives 2.8% (n = 360,000) | AID 720504; note: series mostly up to about 57 µM; nearly all actives have a fitted effect of over 65% in size
VP16 counter: inhibits Gal4-VP16 luciferase reporter, ROR gamma counter-screen | actives 3.5% (n = 310,000) | Potency, µM (doses to about 53.6 µM), most hits filed as inhibitors | Drosophila S2 Gal4-VP16 UAS-luciferase, luminescence, 20 h;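 note: Gal4-VP16 expression switched on by copper sulfate through the metallothionein promoter; nearly all actives have a fitted effect of over 50% in size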
RORg inh: ROR gamma (mouse) transcription inhibition | P51450 | Drosophila S2 Gal4-RORgamma UAS-luciferase reporter, 20 h | Potency, µM (series often up to 53.6 µM), hits mostly inhibitors | actives 5.4% (n = 310,000) | AID 2551; note: nearly all actives have a fitted effect of over 60% in size
Target sequence (P51450 whole entry, looked up, the tested form may be a part): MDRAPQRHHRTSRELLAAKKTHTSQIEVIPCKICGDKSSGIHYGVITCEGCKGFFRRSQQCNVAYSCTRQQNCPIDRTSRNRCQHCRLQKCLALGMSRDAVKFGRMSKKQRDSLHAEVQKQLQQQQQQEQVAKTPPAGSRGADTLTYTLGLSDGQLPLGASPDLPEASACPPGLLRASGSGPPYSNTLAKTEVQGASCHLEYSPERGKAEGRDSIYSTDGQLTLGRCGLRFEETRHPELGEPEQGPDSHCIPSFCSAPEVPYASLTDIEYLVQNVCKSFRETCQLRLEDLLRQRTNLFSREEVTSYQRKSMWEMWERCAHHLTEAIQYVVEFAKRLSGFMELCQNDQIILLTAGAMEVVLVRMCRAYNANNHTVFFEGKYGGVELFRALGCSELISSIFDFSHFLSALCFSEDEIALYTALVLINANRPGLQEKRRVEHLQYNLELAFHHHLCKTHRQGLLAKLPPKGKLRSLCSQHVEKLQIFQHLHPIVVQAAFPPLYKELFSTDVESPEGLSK
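Using a luciferase readout, inhibitors were identified by reduced reporter activity in Drosophila cells coexpressing a copper-inducible Gal4–ROR gamma fusion and UAS-driven Photinus luciferase, incubated 20 hr after 700 uM copper sulfate.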
Sfp PPTase inh: inhibitors of Bacillus subtilis Sfp phosphopantetheinyl transferase. Q9F4F7. Biochemical Sfp PPTase activity, qHTS. Potency, µM, hits mostly inhibitors. actives 3.5% (n = 310,000);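 note: the enzyme is Sfp with the accession as filed and its product quenches rhodamine fluorescence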
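Compounds were incubated with enzyme (final 15 nM) for 15 min at room temperature before substrate addition started the reaction. Fluorescence at 525 nm excitation, 598 nm emission was recorded immediately and after 30 minutes.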
ALDH1A1 inh: blocks purified human ALDH1A1 activity; P00352; Purified ALDH1A1, NADH fluorescence, propionaldehyde substrate; Potency, µM (doses to about 75.3 µM), hits mostly inhibitors; actives 7.3% (n = 220,000); AID 1030; active = well fitted inhibition curve with a large enough effect, not every such curve was filed as active; inconclusive = small, poorly fitted or top-dose-only effect, or another doubt; inactive = no such curve, though single readings can be large or run the other way
Numbers stand for hits; - = inactive; ? = inconclusive; . = not tested or not shown; [ ] = dose if it differs, or a comment. Unless noted, calls come from the whole dose curve; as a rule, active = well fitted curve in the direction sought with a large enough effect; inconclusive = small, poorly fitted or top-dose-only effect, or another doubt; inactive = no such curve, though single readings can be large; an effect the other way counts as inactive or inconclusive.

SMILES	PLK1 PBD block	VP16 counter	RORg inh	Sfp PPTase inh	ALDH1A1 inh
CC(=O)c1c(C)[nH]c(C(=O)N2CCCCCC2)c1C	2.7µM	-	-	-	-
Cc1ccccc1OCC(=O)NC(=S)Nc1ccc2c3c(cccc13)CC2	3µM	-	-	-	-
CCCCn1c(-c2csc3c2CCCC3)n[nH]c1=S	-	?	3.55µM	-	?
O=C(O)C[C@H](Cc1ccccc1Cl)C(=O)O	.	.	.	.	-[13.5 µM]
COc1ccc(C(=O)Nc2nnc(SCC(=O)NCc3ccco3)s2)c(OC)c1	-	10µM	11µM	-	.
Cc1ccc(C(C(=O)NC2CCCCC2)N(Cc2ccccc2)C(=O)Cc2c[nH]c3ccccc23)o1 (centres undefined)	-	-	-[10 µM]	-	?
O=C(O)CN1C(=O)/C(=C\c2cc(Br)ccc2OCc2ccc(Cl)cc2)SC1=S	8.4µM	-	-	-	.
Cc1cc(C(=O)Nc2ccc(C(=O)O)cc2)c(C)o1	-	-	-	-	.
CCCn1c(C(C)Nc2nc(-c3ccc(OC)cc3)cs2)nc2ccccc21 (centres undefined)	-	?	7.9µM	-	.
O=[N+]([O-])c1cc(Cl)cc(/C=N/Nc2nc3ccccc3s2)c1O	26.7µM	2.24µM	0.891µM	-	-
CCC(=O)O[C@@H]1[C@H](C)O[C@H](O[C@H]2[C@@H](N(C)C)[C@H](O)[C@@H](O[C@@H]3[C@@H](CC=O)C[C@@H](C)[C@@H](O)/C=C\C=C/C[C@@H](C)OC(=O)C[C@@H](OC(=O)CC)[C@H]3OC)O[C@H]2C)C[C@]1(C)O	.	-	-[2.98 µM]	-	-
c1ccc(CNc2cc(-c3ccoc3)ncn2)cc1	.	-	-	32µM	22µM
CCOC(=O)C1(CCCc2ccccc2)CCN(C(=O)c2cncs2)CC1	-	-	?	-	5.62µM
O=C1NN(c2ccccc2)C(=O)/C1=C\c1ccc2c(c1)OCO2	27µM	-	?	-	.
COc1cccc(NC(=O)Cn2c(CCC(=O)O)ccc2-c2ccc(Cl)cc2)c1	-	-	-	-	25µM
COCC(C)NC(=O)c1ccc(N(C)C)cc1 (centres undefined)	-	-	-	-	8.9µM
CN(N)C(=S)Nc1ccc(F)cc1	-	-	-	?	-
Cc1cccc(-c2nc(CS(=O)CC(=O)N3CCc4ccccc4C3)c(C)o2)c1 (centres undefined)	?	-	-	40µM	?
N#Cc1c(N2CCN(C(=O)c3ccco3)CC2)nc(-c2ccccc2)c2c1CCCC2	-	?	?	45µM	?
COC(=O)[C@]12CCCCC=C1N(Cc1ccc(Cl)cc1Cl)C(=O)[C@H](CC(=O)N1CCC(c3ccccc3)CC1)C2	-	.	.	.	.
C[C@H]1C[C@H]2[C@H]3CCC4=CC(=O)C=C[C@@]4(C)[C@]3(F)[C@H](O)C[C@]2(C)[C@@]1(O)C(=O)COP(=O)(O)O	.	.	.	.	-[13.5 µM]
Cc1ccc2nc(-c3ccc(NC(=S)NC4CC(C)(C)NC(C)(C)C4)cc3)sc2c1	-	-	?	45µM	?
O=S(=O)(Nc1nc(CN2CCOCC2)nc2sc3c(c12)CCCC3)c1cc(F)ccc1F	-	-	-	-	14.1µM
CC(C)c1cccc(-c2csc(C(O)c3cccc(Cl)c3)n2)c1 (centres undefined)	-	.	.	.	.
CCC1C(=O)N=C(SCC(=O)Nc2ccccc2)NC1=O (centres undefined)	-	-	-	-	-
SMILES	PLK1 PBD block	VP16 counter	RORg inh	Sfp PPTase inh	ALDH1A1 inh
CC(C)C(=O)NC(=S)Nc1ccc(S(=O)(=O)Nc2nccs2)cc1	?	-	-	-	-
CC(C)CC(NC(=O)c1ccc(Cl)cc1)C(=O)OCC(=O)c1ccc2c(c1)NC(=O)CO2 (centres undefined)	-	7.08µM	11.2µM	-	-
Cc1cccc(N(C)C(=O)COc2cc(=O)n(C)c3ccccc23)c1	-	-	-	-	-
COc1cccc(NC(=O)Cn2cnc3c(oc4nc5c(cc43)CCCC5)c2=O)c1	-	-	-	-	.
COCC(=O)N1CCC(Oc2ccc(C(=O)N3CCCCCCC3)cc2)CC1	-	-	-	-	.
CCN(CC)c1ccc(NC(=O)CNCc2ccccc2Cl)c(C)c1	-	-	-	-	.
O=C(Nc1nnc([C@@H]2C[C@H](O)[C@@H](CO)O2)s1)c1cccc(C(F)(F)F)c1	-	.	.	.	.
O=C(NCc1ccccc1Cl)c1csc([C@@H]2C[C@H](O)[C@@H](CO)O2)n1	-	.	.	.	.
COc1cccc(-c2noc(Cn3nc(C)c([N+](=O)[O-])c3C)n2)c1	19µM	-	-	35µM	-
C[C@@H]1CNC(=O)c2c(C(=O)N[C@H](C)c3ccccc3)ncn21	-	.	.	.	.
OC[C@@H]1CN(Cc2ccco2)C[C@H](n2cnc3c(Nc4ccccc4)ncnc32)O1	-	.	.	.	.
COCCCNC(=S)NC1CC2CCCC(C1)N2Cc1cccs1 (centres undefined)	-	-	10µM	-	-
O=c1oc(-c2ccccc2)cc(Cl)c1Cl	11µM	10µM	11µM	-	.
N#Cc1ccccc1Cn1c(=O)n(-c2ccc(CC(=O)NCc3ccco3)cc2)c(=O)c2sccc21	-	-	-	-	-
C#CCn1c(=O)c2c(nc(/C=C/c3cccc(OC)c3)n2C)n(CCCOP(=O)(O)O)c1=O	.	-	-	-	.
COc1ccc(Oc2ncc3nc(-c4cccs4)c(=O)n(CCC#N)c3n2)cc1	.	-	-	-	-
COc1ccc(/C=N/Nc2nncc3ccccc23)cc1	-	-	-	50µM	-
CNC(=S)NC12CC3CC(CC(C3)C1)C2	-	7.9µM	2.5µM	-	-
CN1CCN(c2nc(-c3ccoc3)nc3ccccc23)CC1	.	-	-	-	-
CC(=O)N1CCN(C(=O)c2cc3c(s2)CCCC3)CC1	-	.	.	.	.
Cc1ccc(NC(=O)CSc2ccc(C(N)=O)cc2[N+](=O)[O-])cc1C	3µM	-	-	-	-
O=C1NC[C@@H](CCCCN2C[C@H](Cc3ccccc3)N(CCc3ccc(O)cc3)C(=O)C2=O)N(Cc2ccccc2)C1=O	-	.	.	.	.
O=C(O)c1cccc(Nc2ccc3nonc3c2[N+](=O)[O-])c1	-	.	.	-	.
COC(=O)c1ccc2c(=O)n(CCN3CCOCC3)c(SCC(=O)C(C)(C)C)nc2c1	-	-	-	-	12.6µM
O=c1[nH]c(C2CC2)nc2sc3c(c12)CCCC3	-	-	-	-	-
COc1cccc(-c2nccc(NCc3ccccc3)n2)c1	.	-	-	-	?
CCOC(=O)C1=C(C)NC(C)=C(C(=O)OCC)C1c1ccc(OC)cc1	-	-	-	-	?
COc1cccc(-c2nccc(-n3ccnc3)n2)c1	.	-	-	-	-
COCCCN1CN(Cc2ccco2)CNC1=S	-	-	-	-	.
COc1ccc(S(=O)(=O)NC(=O)C2(C)CCN2C(=O)Cc2cc(C)cc(C)c2)cc1OC (centres undefined)	-	.	.	.	.
